Screening data: PubChem, National Center for Advancing Translational Sciences (NCATS)
PLK1 PBD block = blocks phosphopeptide binding to human PLK1 polo-box domain; Plk1 PBD binding of FITC phosphopeptide, fluorescence polarization; P53350; AID 720504; 360,000 tested, 2.8% active; Potency, µM, inactives show max response, negative = inhibition, most hits filed as inhibitors; also: series mostly up to about 57 µM; % is scaled to controls: 0 for no effect and ±100 for the full control effect; nearly all actives have a fitted effect of over 65% in size
BAZ2B block = blocks human BAZ2B; Q9UIF8; AlphaScreen BAZ2B-H3K14Ac peptide displacement; Potency, µM (doses to about 114 µM), for inactives: at the highest dose activity change, negative = inhibition, actives largely listed as inhibitors; 360,000 tested, 4.4% active; also: % is scaled to controls: 0 for no effect and ±100 for the full control effect; nearly all actives have a fitted effect of over 60% in size
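Protein-peptide AlphaScreen: BAZ2B 50 nM, b-H3K14Ac 50 nM, 1x PBS pH 7.4 + 0.01% Tween-20. Preincubation 30 min RT; cpd 30 min RT (top 110 uM); beads 20 min RT, light-protected.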
HP1b binding inh = blocks HP1-beta chromodomain binding to methylated histone tails. AID 540317. AlphaScreen HP1-beta / biotin-H3K9me3 peptide binding. P83916. Potency, µM (doses to about 114 µM), inactives show at the top dose activity change, negative = inhibition, most hits filed as inhibitors. 390,000 tested, 0.56% active; also: nearly all actives have a fitted effect of over 70% in size
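Compound inhibition of the preformed complex between 50 nM HP1-beta and 50 nM biotinylated H3K9me3 peptide was read by AlphaScreen. Buffer was PBS pH 7.4 with 0.01% Tween-20. Incubations ran 30 min at room temperature, with 10 ug/mL donor/acceptor beads.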
VDR inh = blocks the human vitamin D receptor | P11473 | VDR-SRC2-3 peptide fluorescence polarization, 2 h | Potency, µM, inactives show max response, negative = inhibition, usual class: inhibitors | 400,000 tested, 0.93% active | AID 504847; also: % is scaled to controls: 0 for no effect and ±100 for the full control effect
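The screen uses fluorescence polarization to detect compounds that interfere with recruitment of the SRC2-3 coactivator peptide to VDR; plates are read after 2 h at room temperature.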
L3MBTL1 inh = blocks human L3MBTL1 | AlphaScreen L3MBTL1–H3K9me1 peptide binding | 230,000 tested, 0.66% active | Q9Y468 | Potency, µM (series often up to 57.1 µM), for the others: top-dose activity, negative = inhibition, hits mostly inhibitors; also: % is scaled to controls: 0 for no effect and ±100 for the full control effect; nearly all actives have a fitted effect of over 60% in size
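AlphaScreen proximity signal between nickel-chelate acceptor and streptavidin donor beads (final 10 ug/mL) reports binding of 50 nM L3MBTL1 to 75 nM biotin-H3 K9me1 peptide; complex incubated with compounds 30 min at room temperature; cefsulodin titration as control.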
JMJD2A Tudor inh = JMJD2A Tudor domain (human) inhibition | O75164 | AlphaScreen JMJD2A-Tudor / H3K4me3 peptide binding | Potency, µM (series often up to 114 µM), inactives show at the highest dose activity change, negative = inhibition, actives largely listed as inhibitors | 390,000 tested, 4.4% active | AID 504339; also: % is scaled to controls: 0 for no effect and ±100 for the full control effect; nearly all actives have a fitted effect of over 50% in size
Target sequence (O75164 whole entry, looked up, the tested form may be a part): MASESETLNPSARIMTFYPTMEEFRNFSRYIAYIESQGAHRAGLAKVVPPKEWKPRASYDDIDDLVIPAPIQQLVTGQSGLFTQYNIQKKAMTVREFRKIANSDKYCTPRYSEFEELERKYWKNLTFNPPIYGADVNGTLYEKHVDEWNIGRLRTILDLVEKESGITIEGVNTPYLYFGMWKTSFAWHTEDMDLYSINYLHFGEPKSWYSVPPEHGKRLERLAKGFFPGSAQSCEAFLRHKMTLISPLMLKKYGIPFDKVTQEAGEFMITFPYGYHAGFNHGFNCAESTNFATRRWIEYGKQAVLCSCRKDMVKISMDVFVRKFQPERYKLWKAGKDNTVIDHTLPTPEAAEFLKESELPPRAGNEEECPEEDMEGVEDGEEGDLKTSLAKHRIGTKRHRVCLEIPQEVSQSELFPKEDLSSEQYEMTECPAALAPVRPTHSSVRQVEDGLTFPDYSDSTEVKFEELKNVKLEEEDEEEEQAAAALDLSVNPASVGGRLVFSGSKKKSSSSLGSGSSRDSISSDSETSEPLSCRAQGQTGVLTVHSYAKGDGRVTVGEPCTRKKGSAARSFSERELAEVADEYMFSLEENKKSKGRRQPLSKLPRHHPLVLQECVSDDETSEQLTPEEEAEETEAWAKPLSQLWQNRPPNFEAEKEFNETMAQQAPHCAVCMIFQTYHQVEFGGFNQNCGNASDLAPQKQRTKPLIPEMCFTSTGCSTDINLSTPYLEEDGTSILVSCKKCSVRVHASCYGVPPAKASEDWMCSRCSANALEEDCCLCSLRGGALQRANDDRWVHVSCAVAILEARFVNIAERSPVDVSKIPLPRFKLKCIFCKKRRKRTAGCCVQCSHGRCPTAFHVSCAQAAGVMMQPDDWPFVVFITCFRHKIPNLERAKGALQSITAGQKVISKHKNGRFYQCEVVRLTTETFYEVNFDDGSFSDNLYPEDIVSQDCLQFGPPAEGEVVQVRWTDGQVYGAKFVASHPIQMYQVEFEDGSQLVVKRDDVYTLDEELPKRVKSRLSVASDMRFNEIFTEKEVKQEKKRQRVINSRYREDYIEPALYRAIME
The depositor's hits bear a star; u = inconclusive; x = not tested or not shown; [ ] = remark or other dose. Most compounds without a hit are left out; they make up all but 6.9% or so of the library. Calls follow the shape of the dose curve; as a rule, active = well fitted curve in the direction sought with a large enough effect; inconclusive = small, poorly fitted or top-dose-only effect, or another doubt; inactive = no such curve, though single readings can be large; an effect the other way counts as inactive or inconclusive. Potency is read from the fitted curve at half-maximal effect.

SMILES | PLK1 PBD block | BAZ2B block | HP1b binding inh | VDR inh | L3MBTL1 inh | JMJD2A Tudor inh
Cc1ccc(CSc2nc3cccnc3n2Cc2nc(-c3ccccc3F)oc2C)cc1 | x | -10% | 28% | 8% | x | -31%
CCOc1ccccc1NC(=O)CCn1c(-c2ccc(OC)cc2)cc(C(C)=O)c1C | x | -1% | 16% | 8% | x | -30%
O=C(O)C(Cc1c[nH]c2ccccc12)NS(=O)(=O)c1ccc(Cl)cc1 (stereo unspecified) | -6% | 8% | 13% | -20% | -17% | 1%
NNc1nc(Nc2ccccc2)nc(N2CCCCC2)n1 | -8% | 79µM* | 19% | -3% | x | u
Cc1ccc(C)c(N2CCN(C(=O)CCS(=O)(=O)c3cc(Br)cc4c3N(C(=O)C3CC3)CC4)CC2)c1 | x | -14% | 8% | 8% | x | -27%
O=C(NCC(=O)N1CCCCCCC1)c1ccc(Cl)c(Cl)c1 | -8% | x | x | x | x | x
CC(C)Oc1ccc(CNC(=O)c2ccc3nc(SCc4ccc(F)cc4)n(C)c3c2)cc1 | x | -5% | 58% | -12% | x | -20%
COc1cc(CNn2c(C)n[nH]c2=S)cc(Cl)c1OCC(=O)NC(C)(C)C | -13% | -7% | 52% | -15% | 7% | 56µM*
CCCN1CCN(CCCNC(=O)c2c(C)nn(-c3ccc(F)cc3)c2-n2cccc2)CC1 | x | -12% | 32% | 0% | x | 7%
Cc1ccc(-c2[nH]c3c(c2-c2c(-n4cccc4)n(C)c(=O)[nH]c2=O)c(=O)[nH]c(=O)n3C)cc1 | x | -5% | 37% | 2% | x | -18%
CC(C)C(=O)NCC(c1ccc2c(c1)OCO2)N1CCN(c2ccccc2F)CC1 (stereo unspecified) | x | -3% | -1%[57 µM] | 9% | x | -15%
Cc1cc(C(=O)N/N=C/c2ccc([N+](=O)[O-])s2)c2ccccc2n1 | -14% | -17% | 22% | 0% | x | -2%
NS(=O)(=O)c1ccc(CCNC(=O)c2ccc3nccnc3c2)cc1 | -24% | x | 71µM* | -18% | 16µM* | 40µM*
c1ccc(OCc2nnc3n2N=C(c2ccccc2)CS3)cc1 | 7.5µM* | x | u | u | x | -14%[11.4 µM]
O=S(=O)(c1ccccc1)N1CCN(S(=O)(=O)c2ccc3c(c2)OCCO3)CC1 | x | x | x | x | x | -11%
c1ccc2c(c1)N1CCCN=C1N2CCN1CCCCC1 | 27µM* | -15% | 18% | -12% | 3% | -5%
COc1ccc(CNC(=O)[C@H](C)NC(=O)C2CC(=O)N(c3ccc(OC)cc3)C2)cc1 (stereo partly specified) | 27µM* | -2% | 18% | u | x | u
CCN(CC(=O)Nc1cccc(OC)c1)CC(=O)Nc1ccc(C)cc1Cl | -6% | 32µM* | -18% | 12% | x | 20µM*
CCC1(C)N=C(c2ccc3c(c2)OCO3)CC(c2ccccc2O)N1 (stereo unspecified) | 27µM* | u | -4% | 4% | x | -32%
COc1ccc(NC(=O)CSc2nc(N)c(C(=O)Nc3ccc(N(C)C)cc3)s2)cc1 | -7% | -29% | 7% | 13% | x | -12%
C=CCOc1nc2c(c(=O)n(C)c(=O)n2C)n1Cc1ccccc1 | -17% | -13% | 22% | 18% | -6% | 0%
Cc1ccc(S(=O)(=O)c2ccc(Oc3cccc(C)c3)cc2)cc1 | -3% | 45% | 109% | -5% | 31% | 42%
S=c1[nH]cnc2scc(-c3ccc(Cl)cc3)c12 | 8.4µM* | -1% | u | u | -1% | -29%
O=C(c1ccccc1F)N1CCCc2ccccc21 | -9% | -10% | 29% | 2% | x | -9%
CCOC(=O)Cc1cnc(NC(=O)CSc2nc(N)cc(=O)[nH]2)s1 | 17µM* | -11% | u | u | 2% | u
SMILES | PLK1 PBD block | BAZ2B block | HP1b binding inh | VDR inh | L3MBTL1 inh | JMJD2A Tudor inh
COc1ccc(S(=O)(=O)Nc2ccc3c(c2)C(=O)N([C@H](C)CO)C[C@H](C)[C@@H](CN(C)S(=O)(=O)c2cn(C)cn2)OCCCC[C@H](C)O3)cc1 | -14% | x | x | x | x | x
COc1ccccc1N1CCN(/N=C/c2cc([N+](=O)[O-])ccc2Cl)CC1 | 2% | 7.9µM* | -20% | -8% | -29% | u
Cc1c(N(C)C(=O)c2ccco2)c(=O)n(-c2ccccc2)n1C | 27µM* | -2% | u | -27% | 0% | u
Cc1nn(C)c(C)c1NC(=O)CCl | -11% | 35µM* | 17% | 3% | 9% | -26%
COc1ccccc1N1CCN(/N=C\c2ccccc2)CC1 | 4% | u | -11% | -6% | 12%[2.29 µM] | -34%
CCCn1c2ccc(C)cc2c2n[nH]c(=S)nc21 | 27µM* | -36% | 26% | -15% | x | -25%
Cc1ccc(C)n1-c1cccc(C(=O)O)c1 | x | 7.1µM* | x | x | 1.8µM* | x
Cc1n[nH]c(C)c1Cc1c(F)cccc1Cl | -23% | -21% | 24% | 0% | x | -26%
O=C(O)/C=C/C(=O)NCc1ccccc1 | 6% | -3% | 49% | -13% | 10% | -8%
COc1ccc(OCc2ccc(-c3nc(C#N)c(N4CCC(C)CC4)o3)o2)cc1 | x | 3.5µM* | u | 14% | x | u
O=C(NCc1cc(Cl)cc(Cl)c1)c1csc([C@@H]2C[C@H](O)[C@@H](CO)O2)n1 | -4% | x | x | x | x | x
CCOC(=O)C1CCN(C(=O)c2ccc(NC(=O)c3nsc4ccccc34)cc2)CC1 | x | -2% | 13%[57 µM] | -12% | x | -22%
Cc1cc(C)nc(SCC(=O)NN)n1 | -15% | 50µM* | 6% | -11% | -25% | -4%
Oc1cc(O)c2c(c1)O[C@H](c1ccc(O)c(O)c1)[C@@H](O)C2 | -7% | 0% | 20% | 1% | x | -10%
O=C1NC(=O)/C(=C\c2ccccc2OCc2ccccc2)S1 | u | -22% | 31% | -9% | -20% | -16%
O=C1N/C(=N/Nc2ccccc2)S/C1=C\c1ccccc1 | 21µM* | 40µM* | u | 45µM* | -28% | 45µM*
O=C1Nc2ccccc2SC1=Cc1ccccc1 | -5% | x | x | x | x | x
CCOC(=O)C1=C(C)N=c2s/c(=C/c3ccc(OCC(=O)O)cc3)c(=O)n2C1c1ccc(F)cc1 (stereo unspecified) | u | u | -16% | 71µM* | x | 79µM*
O=C(O)c1cc(N/N=C/c2ccncc2)ccc1Cl | u | -2% | 18%[57 µM] | -2% | 4% | -7%
CCN(CC)C(=O)c1ccc2c(c1)N(Cc1ccc(C(F)(F)F)cc1)C(=O)c1ccccc1S2 | x | x | 28% | u | x | -28%
COc1ccccc1C1Nc2c(sc3nc(C)cc(C)c23)C(=O)N1c1ccccc1 (stereo unspecified) | x | 15% | 41% | 6% | x | -12%
Cn1c2ccccc2c2cc(/C=N/NC(=O)c3cc(O)cc(O)c3)ccc21 | -24% | 35µM* | u | -2% | x | 56µM*
